Laboratory results as given in PubChem BioAssay AID1159580 (chemical genetic matrix, 2015).
About 2,000 (36%) of roughly 5,500 compounds were called active. About 18% were inconclusive and are not listed. Some of the results follow. A number with no mark means an inactive call. Cut-off read from the data, not from the text of the source: active = normalized growth mostly below about 0.91 (no sharp cut-off); inconclusive = no clear call, values can overlap the other calls; inactive = mostly above about 0.92.

Assay: chemical genetic growth profiling, strain panel (AID 1159580);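 note: tested at 20 µM; growth read once vehicle control cultures reached saturation at 30 °C; 1 = growth at the plate median or of vehicle wells; lower values mean less growth of the strain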
Details: S. cerevisiae deletion strains, growth OD

N#Cc1nccnc1Sc1ccc(Cl)cc1
normalized growth (locus YAL013W, strain DEP1, active compounds read low): 0.946
normalized growth (locus YBR229C, strain ROT2, active compounds read low): 0.936
normalized growth (locus YDL101C, strain DUN1, active compounds read low): 0.948
normalized growth (locus YDR150W, strain NUM1, active compounds read low): 1.03
normalized growth (locus YEL061C, strain CIN8, active compounds read low): 0.914
normalized growth (locus YGR078C, strain PAC10, active compounds read low): 0.962
normalized growth (locus YHR030C, strain SLT2, active compounds read low): 0.537 (active)
normalized growth (locus YHR087W, strain rtc3, active compounds read low): 0.978
normalized growth (locus YJL187C, strain SWE1, active compounds read low): 0.949
normalized growth (locus YJR043C, strain POL32, active compounds read low): 0.993
normalized growth (locus YJR075W, strain HOC1, active compounds read low): 0.986
normalized growth (locus YKL190W, strain CNB1, active compounds read low): 0.932
normalized growth (locus YLR039C, strain RIC1, active compounds read low): 0.698 (active)
normalized growth (locus YLR058C, strain SHM2 (second series), active compounds read low): 0.929 (active)
normalized growth (locus YLR085C, strain ARP6, active compounds read low): 0.686 (active)
normalized growth (locus YLR262C, strain YPT6, active compounds read low): 0.729 (active)
normalized growth (locus YML094W, strain GIM5, active compounds read low): 0.905
normalized growth (locus YMR219W, strain ESC1, active compounds read low): 0.93 (active)
normalized growth (locus YMR263W, strain SAP30, active compounds read low): 0.963
normalized growth (locus YNL128W, strain TEP1, active compounds read low): 0.945
normalized growth (locus YNL153C, strain GIM3, active compounds read low): 0.988
normalized growth (locus YNL298W, strain CLA4 (second series), active compounds read low): 0.868
normalized growth (locus YNL322C, strain KRE1, active compounds read low): 0.925 (active)
normalized growth (locus YNR030W, strain Alg12, active compounds read low): 0.927
normalized growth (locus YPL055C, strain LGE1, active compounds read low): 1.01
normalized growth (locus YPL241C, strain CIN2, active compounds read low): 0.941
normalized growth (locus YPR135W, strain CTF4, active compounds read low): 0.556 (active)
